Results published in article PMC11006913.
Positions count from the first letter of the chain named.

Tests used:
Experiment in all cases: PBM; 200 nM protein, PBS
Conditions in all cases: dsDNA, one strand shown
[1] = target: HOXB9 (Homo sapiens, UniProt P17482 171-250, T197M)
[2] = target: HOXB6 (Homo sapiens, UniProt P17509 132-218, K202E)
[3] = target: HOXB9 (Homo sapiens, UniProt P17482 171-250)
[4] = target: PROP1 (Homo sapiens, UniProt O75360 56-141)
[5] = target: PROP1 (Homo sapiens, UniProt O75360 56-141, R99H)
Sequence of PROP1 (Homo sapiens, UniProt O75360 56-141, R99H) (O75360 56-141 R99H): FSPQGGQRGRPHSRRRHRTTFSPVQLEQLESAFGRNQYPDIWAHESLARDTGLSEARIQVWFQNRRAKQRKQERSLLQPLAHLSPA

[6] = target: HOXB9 (Homo sapiens, UniProt P17482 171-250, R186Q)
Sequence of HOXB9 (Homo sapiens, UniProt P17482 171-250, R186Q) (P17482 171-250 R186Q): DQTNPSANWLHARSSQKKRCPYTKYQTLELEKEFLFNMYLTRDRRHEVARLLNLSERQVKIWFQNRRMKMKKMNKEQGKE

[7] = target: PROP1 (Homo sapiens, UniProt O75360 56-141, F88S)
Sequence of PROP1 (Homo sapiens, UniProt O75360 56-141, F88S) (O75360 56-141 F88S): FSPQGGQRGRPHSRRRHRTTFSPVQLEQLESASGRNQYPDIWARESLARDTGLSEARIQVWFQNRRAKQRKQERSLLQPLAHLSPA

[8] = target: HOXB6 (Homo sapiens, UniProt P17509 132-218)
Sequence of HOXB6 (Homo sapiens, UniProt P17509 132-218) (P17509 132-218): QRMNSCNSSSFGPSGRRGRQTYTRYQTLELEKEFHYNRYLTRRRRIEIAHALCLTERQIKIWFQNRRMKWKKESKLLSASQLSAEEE

[9] = target: HOXC9 (Homo sapiens, UniProt P31274 178-260, K195R)
Sequence of HOXC9 (Homo sapiens, UniProt P31274 178-260, K195R) (P31274 178-260 K195R): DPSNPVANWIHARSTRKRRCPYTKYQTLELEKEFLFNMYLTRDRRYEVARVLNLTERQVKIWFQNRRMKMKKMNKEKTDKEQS

[10] = target: HOXC9 (Homo sapiens, UniProt P31274 178-260)
Sequence of HOXC9 (Homo sapiens, UniProt P31274 178-260) (P31274 178-260): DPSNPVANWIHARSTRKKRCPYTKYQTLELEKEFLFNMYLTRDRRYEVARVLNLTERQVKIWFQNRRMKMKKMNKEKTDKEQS

[11] = target: HOXC9 (Homo sapiens, UniProt P31274 178-260, R193K)
Sequence of HOXC9 (Homo sapiens, UniProt P31274 178-260, R193K) (P31274 178-260 R193K): as the sequence (P31274 178-260) above, with R16K counted along it

[12] = target: HOXC10 (Homo sapiens, UniProt Q9NYD6 254-340, K271E)
Sequence of HOXC10 (Homo sapiens, UniProt Q9NYD6 254-340, K271E) (Q9NYD6 254-340 K271E): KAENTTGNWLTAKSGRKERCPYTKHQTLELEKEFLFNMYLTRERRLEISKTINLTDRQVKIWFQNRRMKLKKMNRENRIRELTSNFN

[13] = target: HOXC9 (Homo sapiens, UniProt P31274 178-260, R222W)
Sequence of HOXC9 (Homo sapiens, UniProt P31274 178-260, R222W) (P31274 178-260 R222W): as the sequence (P31274 178-260) above, with R45W counted along it

[14] = target: HOXC10 (Homo sapiens, UniProt Q9NYD6 254-340)
Sequence of HOXC10 (Homo sapiens, UniProt Q9NYD6 254-340) (Q9NYD6 254-340): as the sequence (Q9NYD6 254-340 K271E) above, with E18K counted along it

[15] = target: T1, PAX4 (Homo sapiens, UniProt O43316 9-242, R200K)
T1 sequence: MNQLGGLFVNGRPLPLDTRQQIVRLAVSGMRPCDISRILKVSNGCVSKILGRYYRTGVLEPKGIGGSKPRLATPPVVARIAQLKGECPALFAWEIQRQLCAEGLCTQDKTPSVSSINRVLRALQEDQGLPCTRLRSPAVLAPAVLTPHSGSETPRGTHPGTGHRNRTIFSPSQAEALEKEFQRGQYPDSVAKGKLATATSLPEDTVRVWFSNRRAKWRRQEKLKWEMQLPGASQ

[16] = target: PRRX1 (Homo sapiens, UniProt P54821 80-166, F113S)
Sequence of PRRX1 (P54821 80-166 F113S): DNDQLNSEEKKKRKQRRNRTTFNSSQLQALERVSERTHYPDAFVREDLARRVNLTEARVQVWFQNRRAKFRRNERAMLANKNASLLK

[17] = target: ALX3 (Homo sapiens, UniProt O95076 139-225, N203Q)
Sequence of ALX3 (Homo sapiens, UniProt O95076 139-225, N203Q) (O95076 139-225 N203Q): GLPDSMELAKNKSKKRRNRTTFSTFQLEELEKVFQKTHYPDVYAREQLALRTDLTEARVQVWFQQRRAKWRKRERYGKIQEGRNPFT

[18] = target: T2, PAX4 (Homo sapiens, UniProt O43316 9-242, F177V)
T2 sequence: T1 sequence with F169V, K192R

[19] = target: T3, PAX4 (Homo sapiens, UniProt O43316 9-242, F177Y)
T3 sequence: T1 sequence with F169Y, K192R

[20] = target: T4, PAX4 (Homo sapiens, UniProt O43316 9-242, R227W)
T4 sequence: T1 sequence with K192R, R219W

[21] = target: ALX3 (Homo sapiens, UniProt O95076 139-225, N203S)
Sequence of ALX3 (Homo sapiens, UniProt O95076 139-225, N203S) (O95076 139-225 N203S): as the sequence (O95076 139-225 N203Q) above, with Q65S counted along it

[22] = target: T5, PAX4 (Homo sapiens, UniProt O43316 9-242)
T5 sequence: T1 sequence with K192R

[23] = target: T6, PAX4 (Homo sapiens, UniProt O43316 9-242, R200Q)
T6 sequence: T1 sequence with K192Q

[24] = target: HOXD13 (Homo sapiens, UniProt P35453 263-343, T313R)
Sequence of HOXD13 (Homo sapiens, UniProt P35453 263-343, T313R) (P35453 263-343 T313R): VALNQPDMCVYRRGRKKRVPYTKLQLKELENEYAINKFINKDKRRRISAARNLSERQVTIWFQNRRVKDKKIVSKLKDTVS

[25] = target: HOXD13 (Homo sapiens, UniProt P35453 263-343)
Sequence of HOXD13 (Homo sapiens, UniProt P35453 263-343) (P35453 263-343): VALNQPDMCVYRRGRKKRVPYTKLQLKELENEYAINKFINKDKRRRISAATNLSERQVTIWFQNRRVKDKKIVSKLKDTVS

[26] = target: HOXD13 (Homo sapiens, UniProt P35453 263-343, T313A)
Sequence of HOXD13 (Homo sapiens, UniProt P35453 263-343, T313A) (P35453 263-343 T313A): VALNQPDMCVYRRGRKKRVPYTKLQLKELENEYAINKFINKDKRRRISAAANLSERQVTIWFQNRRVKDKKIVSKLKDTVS

[27] = target: MSX2 (Homo sapiens, UniProt P35548 130-214, R199I)
Sequence of MSX2 (Homo sapiens, UniProt P35548 130-214, R199I) (P35548 130-214 R199I): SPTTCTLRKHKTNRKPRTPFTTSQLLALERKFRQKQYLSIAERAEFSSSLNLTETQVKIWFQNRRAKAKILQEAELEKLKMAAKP

[28] = target: MSX2 (Homo sapiens, UniProt P35548 130-214)
Sequence of MSX2 (Homo sapiens, UniProt P35548 130-214) (P35548 130-214): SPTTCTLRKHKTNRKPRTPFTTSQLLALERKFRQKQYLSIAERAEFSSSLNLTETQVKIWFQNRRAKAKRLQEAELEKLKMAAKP

[29] = target: MSX2 (Homo sapiens, UniProt P35548 130-214, F161Y)
Sequence of MSX2 (Homo sapiens, UniProt P35548 130-214, F161Y) (P35548 130-214 F161Y): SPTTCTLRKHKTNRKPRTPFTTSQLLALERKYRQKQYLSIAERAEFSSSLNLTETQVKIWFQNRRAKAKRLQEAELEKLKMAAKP

Sequence of HOXB9 (Homo sapiens, UniProt P17482 171-250, T197M) (P17482 171-250 T197M): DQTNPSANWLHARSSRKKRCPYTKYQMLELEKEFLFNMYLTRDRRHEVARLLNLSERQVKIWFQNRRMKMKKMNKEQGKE
Sequence of HOXB9 (Homo sapiens, UniProt P17482 171-250) (P17482 171-250): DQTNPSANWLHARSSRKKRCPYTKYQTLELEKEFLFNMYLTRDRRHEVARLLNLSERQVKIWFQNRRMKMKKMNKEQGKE
Sequence of HOXB6 (Homo sapiens, UniProt P17509 132-218, K202E) (P17509 132-218 K202E): as the sequence (P17509 132-218) above, with K71E counted along it
Sequence of PROP1 (Homo sapiens, UniProt O75360 56-141) (O75360 56-141): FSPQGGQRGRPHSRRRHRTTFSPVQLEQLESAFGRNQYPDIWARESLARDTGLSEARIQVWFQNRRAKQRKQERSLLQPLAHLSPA

Sequence: GGTGGAGA
- binding signal [1]: 8.58 upbm affinity estimate (log intensity, higher = more binding, comparable within an allelic series)
- binding signal [2]: 9.03 upbm affinity estimate (log intensity, higher = more binding, comparable within an allelic series)
- binding signal [3]: 8.51 upbm affinity estimate (log intensity, higher = more binding, comparable within an allelic series)
- binding signal [4]: 6.89 upbm affinity estimate (log intensity, higher = more binding, comparable within an allelic series)
- binding signal [5]: 6.82 upbm affinity estimate (log intensity, higher = more binding, comparable within an allelic series)
- binding signal [6]: 8.56 upbm affinity estimate (log intensity, higher = more binding, comparable within an allelic series)
- binding signal [7]: 6.65 upbm affinity estimate (log intensity, higher = more binding, comparable within an allelic series)
- binding signal [8]: 9.09 upbm affinity estimate (log intensity, higher = more binding, comparable within an allelic series)

Sequence: ACATTAAA
- binding signal [1]: 9.92 upbm affinity estimate (log intensity, higher = more binding, comparable within an allelic series)
- binding signal [9]: 12.6 upbm affinity estimate (log intensity, higher = more binding, comparable within an allelic series)
- binding signal [3]: 12 upbm affinity estimate (log intensity, higher = more binding, comparable within an allelic series)
- binding signal [10]: 12.6 upbm affinity estimate (log intensity, higher = more binding, comparable within an allelic series)
- binding signal [11]: 12.6 upbm affinity estimate (log intensity, higher = more binding, comparable within an allelic series)
- binding signal [12]: 11.8 upbm affinity estimate (log intensity, higher = more binding, comparable within an allelic series)
- binding signal [6]: 11.7 upbm affinity estimate (log intensity, higher = more binding, comparable within an allelic series)
- binding signal [13]: 11 upbm affinity estimate (log intensity, higher = more binding, comparable within an allelic series)

Sequence: GGTCGTTA
- binding signal [1]: 9.98 upbm affinity estimate (log intensity, higher = more binding, comparable within an allelic series)
- binding signal [14]: 12.2 upbm affinity estimate (log intensity, higher = more binding, comparable within an allelic series)
- binding signal [12]: 12.2 upbm affinity estimate (log intensity, higher = more binding, comparable within an allelic series)

Sequence: ATTAAATA
- binding signal [1]: 10.1 upbm affinity estimate (log intensity, higher = more binding, comparable within an allelic series)
- binding signal [15]: 11.7 upbm affinity estimate (log intensity, higher = more binding, comparable within an allelic series)
- binding signal [16]: 11.1 upbm affinity estimate (log intensity, higher = more binding, comparable within an allelic series)
- binding signal [2]: 10 upbm affinity estimate (log intensity, higher = more binding, comparable within an allelic series)
- binding signal [3]: 11.7 upbm affinity estimate (log intensity, higher = more binding, comparable within an allelic series)
- binding signal [17]: 8.66 upbm affinity estimate (log intensity, higher = more binding, comparable within an allelic series)
- binding signal [11]: 12.5 upbm affinity estimate (log intensity, higher = more binding, comparable within an allelic series)
- binding signal [18]: 10.8 upbm affinity estimate (log intensity, higher = more binding, comparable within an allelic series)
- binding signal [19]: 11.1 upbm affinity estimate (log intensity, higher = more binding, comparable within an allelic series)
- binding signal [6]: 11.5 upbm affinity estimate (log intensity, higher = more binding, comparable within an allelic series)
- binding signal [13]: 11.1 upbm affinity estimate (log intensity, higher = more binding, comparable within an allelic series)
- binding signal [20]: 11 upbm affinity estimate (log intensity, higher = more binding, comparable within an allelic series)
- binding signal [21]: 8.86 upbm affinity estimate (log intensity, higher = more binding, comparable within an allelic series)

Sequence: ATTAATAC
- binding signal [1]: 10.1 upbm affinity estimate (log intensity, higher = more binding, comparable within an allelic series)
- binding signal [15]: 11.8 upbm affinity estimate (log intensity, higher = more binding, comparable within an allelic series)
- binding signal [22]: 12.2 upbm affinity estimate (log intensity, higher = more binding, comparable within an allelic series)
- binding signal [2]: 10.1 upbm affinity estimate (log intensity, higher = more binding, comparable within an allelic series)
- binding signal [23]: 11.8 upbm affinity estimate (log intensity, higher = more binding, comparable within an allelic series)
- binding signal [18]: 10.6 upbm affinity estimate (log intensity, higher = more binding, comparable within an allelic series)
- binding signal [19]: 11.1 upbm affinity estimate (log intensity, higher = more binding, comparable within an allelic series)
- binding signal [20]: 11.1 upbm affinity estimate (log intensity, higher = more binding, comparable within an allelic series)

Sequence: CCCGATGC
- binding signal [1]: 8.47 upbm affinity estimate (log intensity, higher = more binding, comparable within an allelic series)
- binding signal [9]: 9.5 upbm affinity estimate (log intensity, higher = more binding, comparable within an allelic series)
- binding signal [3]: 8.13 upbm affinity estimate (log intensity, higher = more binding, comparable within an allelic series)
- binding signal [10]: 9.57 upbm affinity estimate (log intensity, higher = more binding, comparable within an allelic series)
- binding signal [24]: 9.52 upbm affinity estimate (log intensity, higher = more binding, comparable within an allelic series)
- binding signal [11]: 9.49 upbm affinity estimate (log intensity, higher = more binding, comparable within an allelic series)
- binding signal [25]: 9.47 upbm affinity estimate (log intensity, higher = more binding, comparable within an allelic series)
- binding signal [26]: 9.71 upbm affinity estimate (log intensity, higher = more binding, comparable within an allelic series)
- binding signal [6]: 8.19 upbm affinity estimate (log intensity, higher = more binding, comparable within an allelic series)
- binding signal [13]: 9.68 upbm affinity estimate (log intensity, higher = more binding, comparable within an allelic series)

Sequence: CCGCTCCG
- binding signal [1]: 8.44 upbm affinity estimate (log intensity, higher = more binding, comparable within an allelic series)
- binding signal [9]: 9.63 upbm affinity estimate (log intensity, higher = more binding, comparable within an allelic series)
- binding signal [3]: 8.59 upbm affinity estimate (log intensity, higher = more binding, comparable within an allelic series)
- binding signal [10]: 9.73 upbm affinity estimate (log intensity, higher = more binding, comparable within an allelic series)
- binding signal [11]: 9.74 upbm affinity estimate (log intensity, higher = more binding, comparable within an allelic series)
- binding signal [6]: 8.66 upbm affinity estimate (log intensity, higher = more binding, comparable within an allelic series)
- binding signal [13]: 9.7 upbm affinity estimate (log intensity, higher = more binding, comparable within an allelic series)

Sequence: GCTCTCCC
- binding signal [1]: 8.34 upbm affinity estimate (log intensity, higher = more binding, comparable within an allelic series)
- binding signal [15]: 9.21 upbm affinity estimate (log intensity, higher = more binding, comparable within an allelic series)
- binding signal [22]: 9.22 upbm affinity estimate (log intensity, higher = more binding, comparable within an allelic series)
- binding signal [3]: 8.35 upbm affinity estimate (log intensity, higher = more binding, comparable within an allelic series)
- binding signal [27]: 9.54 upbm affinity estimate (log intensity, higher = more binding, comparable within an allelic series)
- binding signal [23]: 9.3 upbm affinity estimate (log intensity, higher = more binding, comparable within an allelic series)
- binding signal [18]: 9.23 upbm affinity estimate (log intensity, higher = more binding, comparable within an allelic series)
- binding signal [28]: 9.45 upbm affinity estimate (log intensity, higher = more binding, comparable within an allelic series)
- binding signal [19]: 9.16 upbm affinity estimate (log intensity, higher = more binding, comparable within an allelic series)
- binding signal [4]: 6.88 upbm affinity estimate (log intensity, higher = more binding, comparable within an allelic series)
- binding signal [5]: 6.87 upbm affinity estimate (log intensity, higher = more binding, comparable within an allelic series)
- binding signal [6]: 8.35 upbm affinity estimate (log intensity, higher = more binding, comparable within an allelic series)
- binding signal [7]: 6.53 upbm affinity estimate (log intensity, higher = more binding, comparable within an allelic series)
- binding signal [29]: 9.57 upbm affinity estimate (log intensity, higher = more binding, comparable within an allelic series)
- binding signal [20]: 9.27 upbm affinity estimate (log intensity, higher = more binding, comparable within an allelic series)
